Of roughly 7,900 targets only a part is listed; those with a hit were picked by preference. About 0.6% of all pairs of compound and target were hits.
Compound: C1CCN(C1)C(=O)NC2=CC=CC(=C2)NC3=NC=C(C(=N3)NCCC4=CN=CN4)Br
Assay: log2 fold change, soluble protein after heating vs DMSO (PISA); higher = thermal stabilisation; K562 cells, 10 uM, 30 min; active = over 0.2 and 3.5 SD of the protein, either way, in both replicates (recomputed)
Method in brief: (§1)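 Soluble protein was defined as the supernatant after 21,000xg for 90 min. It came from K562 cells at 2×10^6 cells/mL given 10 μM compound for 30 min, heated in aliquots for 3 min across 48°C-58°C, pooled, and extracted in PBS with 0.5% NP-40 at 4°C, and was quantified by TMTpro 16plex LC-MS/MS with equalised channel sums. Thermal stability against control samples, from duplicates, is reported as log2 fold change.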

Sequence of UniProt Q9ULX6 (Q9ULX6 whole entry, looked up): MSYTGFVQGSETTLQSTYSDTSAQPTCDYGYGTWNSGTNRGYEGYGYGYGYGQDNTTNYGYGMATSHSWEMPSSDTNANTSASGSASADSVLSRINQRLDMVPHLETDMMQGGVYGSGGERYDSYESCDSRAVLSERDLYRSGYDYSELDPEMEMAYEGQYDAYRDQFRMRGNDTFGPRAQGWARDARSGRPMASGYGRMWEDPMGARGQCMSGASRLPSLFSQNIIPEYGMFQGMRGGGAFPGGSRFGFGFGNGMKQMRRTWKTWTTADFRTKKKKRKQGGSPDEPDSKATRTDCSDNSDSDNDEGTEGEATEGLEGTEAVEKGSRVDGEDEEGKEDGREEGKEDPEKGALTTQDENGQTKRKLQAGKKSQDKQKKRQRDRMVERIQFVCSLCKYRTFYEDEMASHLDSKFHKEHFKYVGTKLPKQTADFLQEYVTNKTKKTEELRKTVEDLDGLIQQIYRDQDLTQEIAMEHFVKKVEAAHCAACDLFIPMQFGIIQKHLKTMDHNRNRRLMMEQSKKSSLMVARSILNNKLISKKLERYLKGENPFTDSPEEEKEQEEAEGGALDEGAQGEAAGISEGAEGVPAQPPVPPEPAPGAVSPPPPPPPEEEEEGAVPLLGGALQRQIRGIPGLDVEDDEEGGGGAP
Sequence of UniProt P05091 (P05091 whole entry, looked up): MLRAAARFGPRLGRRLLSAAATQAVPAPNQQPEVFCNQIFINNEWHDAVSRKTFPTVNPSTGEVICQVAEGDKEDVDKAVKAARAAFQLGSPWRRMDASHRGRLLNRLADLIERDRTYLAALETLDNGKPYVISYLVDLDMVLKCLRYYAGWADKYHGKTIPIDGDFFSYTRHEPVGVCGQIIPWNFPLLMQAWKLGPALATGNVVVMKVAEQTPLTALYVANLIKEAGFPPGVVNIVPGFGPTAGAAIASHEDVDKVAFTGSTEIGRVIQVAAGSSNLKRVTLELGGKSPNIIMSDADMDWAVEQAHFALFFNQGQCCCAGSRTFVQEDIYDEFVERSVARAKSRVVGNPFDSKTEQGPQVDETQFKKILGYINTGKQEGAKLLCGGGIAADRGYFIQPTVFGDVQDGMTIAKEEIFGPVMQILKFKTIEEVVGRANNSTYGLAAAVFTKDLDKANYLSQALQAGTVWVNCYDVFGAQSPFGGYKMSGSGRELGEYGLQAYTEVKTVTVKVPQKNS
Sequence of UniProt Q9UI12 (Q9UI12 whole entry, looked up): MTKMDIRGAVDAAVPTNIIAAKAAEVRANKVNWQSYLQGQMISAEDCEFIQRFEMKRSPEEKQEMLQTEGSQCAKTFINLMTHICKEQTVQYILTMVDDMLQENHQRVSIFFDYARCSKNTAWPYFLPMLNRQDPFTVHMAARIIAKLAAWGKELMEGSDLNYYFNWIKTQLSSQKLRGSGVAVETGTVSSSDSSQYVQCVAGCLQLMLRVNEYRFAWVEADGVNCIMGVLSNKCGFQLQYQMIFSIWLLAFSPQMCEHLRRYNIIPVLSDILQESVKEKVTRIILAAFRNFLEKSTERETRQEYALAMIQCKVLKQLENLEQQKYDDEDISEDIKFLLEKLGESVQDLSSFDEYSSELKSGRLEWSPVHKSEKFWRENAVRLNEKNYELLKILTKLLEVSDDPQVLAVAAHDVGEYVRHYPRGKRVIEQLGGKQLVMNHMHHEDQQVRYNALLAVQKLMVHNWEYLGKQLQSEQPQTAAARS
Sequence of UniProt O94973 (O94973 whole entry, looked up): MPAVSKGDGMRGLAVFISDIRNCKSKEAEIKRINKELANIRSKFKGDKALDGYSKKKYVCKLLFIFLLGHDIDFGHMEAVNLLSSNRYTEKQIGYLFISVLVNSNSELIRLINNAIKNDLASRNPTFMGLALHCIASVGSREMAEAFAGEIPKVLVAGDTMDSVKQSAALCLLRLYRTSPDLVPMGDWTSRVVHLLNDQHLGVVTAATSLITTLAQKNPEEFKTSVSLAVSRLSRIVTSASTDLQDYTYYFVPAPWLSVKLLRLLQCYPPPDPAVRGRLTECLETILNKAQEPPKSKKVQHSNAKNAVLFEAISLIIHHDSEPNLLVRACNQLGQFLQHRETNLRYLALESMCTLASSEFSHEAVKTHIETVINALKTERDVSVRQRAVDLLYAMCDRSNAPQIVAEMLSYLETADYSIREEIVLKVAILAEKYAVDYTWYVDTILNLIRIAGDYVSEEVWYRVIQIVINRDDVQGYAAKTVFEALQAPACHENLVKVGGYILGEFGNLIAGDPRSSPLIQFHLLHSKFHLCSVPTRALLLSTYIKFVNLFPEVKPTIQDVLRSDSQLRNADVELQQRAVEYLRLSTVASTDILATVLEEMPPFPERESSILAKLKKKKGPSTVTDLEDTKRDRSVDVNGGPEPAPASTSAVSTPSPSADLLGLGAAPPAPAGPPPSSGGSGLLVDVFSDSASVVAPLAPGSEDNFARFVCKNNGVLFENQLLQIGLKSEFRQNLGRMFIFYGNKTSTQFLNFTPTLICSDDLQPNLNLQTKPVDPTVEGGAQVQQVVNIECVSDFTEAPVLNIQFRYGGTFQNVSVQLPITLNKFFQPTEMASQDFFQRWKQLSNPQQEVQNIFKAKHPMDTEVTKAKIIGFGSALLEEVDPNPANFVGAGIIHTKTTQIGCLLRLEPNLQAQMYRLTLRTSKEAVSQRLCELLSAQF
Sequence of UniProt Q14137 (Q14137 whole entry, looked up): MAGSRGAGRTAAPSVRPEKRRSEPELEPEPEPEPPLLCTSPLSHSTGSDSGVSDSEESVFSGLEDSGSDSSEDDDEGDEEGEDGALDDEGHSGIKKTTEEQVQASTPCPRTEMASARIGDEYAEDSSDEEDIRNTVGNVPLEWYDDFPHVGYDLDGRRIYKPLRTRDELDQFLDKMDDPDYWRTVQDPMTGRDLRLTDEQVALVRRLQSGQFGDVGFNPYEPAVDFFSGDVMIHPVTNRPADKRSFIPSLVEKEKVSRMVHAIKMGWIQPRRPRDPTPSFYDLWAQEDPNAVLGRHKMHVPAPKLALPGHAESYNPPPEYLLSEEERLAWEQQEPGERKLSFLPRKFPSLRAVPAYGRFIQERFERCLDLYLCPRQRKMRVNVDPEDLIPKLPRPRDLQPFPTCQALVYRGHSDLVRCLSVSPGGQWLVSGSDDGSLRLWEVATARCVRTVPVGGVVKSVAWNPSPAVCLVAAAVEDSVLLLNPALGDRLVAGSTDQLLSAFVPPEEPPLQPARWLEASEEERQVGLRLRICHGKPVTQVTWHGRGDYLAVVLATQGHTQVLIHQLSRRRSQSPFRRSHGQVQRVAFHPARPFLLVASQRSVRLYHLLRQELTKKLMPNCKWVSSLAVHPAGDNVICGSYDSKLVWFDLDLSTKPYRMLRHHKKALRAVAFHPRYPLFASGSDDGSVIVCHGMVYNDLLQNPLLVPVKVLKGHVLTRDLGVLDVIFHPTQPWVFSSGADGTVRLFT
Sequence of UniProt O00170 (O00170 whole entry, looked up): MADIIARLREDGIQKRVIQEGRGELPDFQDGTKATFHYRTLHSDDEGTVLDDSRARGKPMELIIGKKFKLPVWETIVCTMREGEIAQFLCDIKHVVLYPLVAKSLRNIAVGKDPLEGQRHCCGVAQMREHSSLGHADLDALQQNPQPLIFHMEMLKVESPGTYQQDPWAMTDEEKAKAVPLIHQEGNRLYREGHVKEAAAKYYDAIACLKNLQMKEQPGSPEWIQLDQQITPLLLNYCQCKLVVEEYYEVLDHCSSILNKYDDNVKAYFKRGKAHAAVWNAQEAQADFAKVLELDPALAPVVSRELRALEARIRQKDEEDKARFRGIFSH
Sequence of UniProt Q5T9A4 (Q5T9A4 whole entry, looked up): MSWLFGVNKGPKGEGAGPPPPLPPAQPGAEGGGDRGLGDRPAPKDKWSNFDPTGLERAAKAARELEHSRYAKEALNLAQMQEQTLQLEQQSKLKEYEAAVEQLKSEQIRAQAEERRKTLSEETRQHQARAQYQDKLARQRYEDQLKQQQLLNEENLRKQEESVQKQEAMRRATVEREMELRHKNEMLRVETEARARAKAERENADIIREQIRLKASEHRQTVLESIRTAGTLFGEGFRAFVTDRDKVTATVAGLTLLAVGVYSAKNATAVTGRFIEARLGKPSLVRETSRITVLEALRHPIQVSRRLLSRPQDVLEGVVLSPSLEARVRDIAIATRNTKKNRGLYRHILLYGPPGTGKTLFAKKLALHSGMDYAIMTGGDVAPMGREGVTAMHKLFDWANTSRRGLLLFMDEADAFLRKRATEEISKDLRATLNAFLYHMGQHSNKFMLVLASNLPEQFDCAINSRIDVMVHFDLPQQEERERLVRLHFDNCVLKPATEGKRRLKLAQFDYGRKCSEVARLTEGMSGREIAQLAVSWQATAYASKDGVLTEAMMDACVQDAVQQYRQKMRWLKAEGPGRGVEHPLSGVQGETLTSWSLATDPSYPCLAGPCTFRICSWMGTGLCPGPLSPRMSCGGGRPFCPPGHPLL
Sequence of UniProt P55263 (P55263 whole entry, looked up): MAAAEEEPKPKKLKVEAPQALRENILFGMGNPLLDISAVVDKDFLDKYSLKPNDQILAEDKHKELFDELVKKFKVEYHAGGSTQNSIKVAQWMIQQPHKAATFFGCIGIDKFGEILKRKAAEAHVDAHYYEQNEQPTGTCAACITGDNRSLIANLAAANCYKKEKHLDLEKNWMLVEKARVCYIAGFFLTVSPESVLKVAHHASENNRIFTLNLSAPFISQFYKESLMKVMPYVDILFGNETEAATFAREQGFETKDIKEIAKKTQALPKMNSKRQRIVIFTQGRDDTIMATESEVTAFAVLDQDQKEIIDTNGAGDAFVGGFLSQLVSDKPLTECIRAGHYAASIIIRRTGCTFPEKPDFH
Sequence of UniProt Q9Y673 (Q9Y673 whole entry, looked up): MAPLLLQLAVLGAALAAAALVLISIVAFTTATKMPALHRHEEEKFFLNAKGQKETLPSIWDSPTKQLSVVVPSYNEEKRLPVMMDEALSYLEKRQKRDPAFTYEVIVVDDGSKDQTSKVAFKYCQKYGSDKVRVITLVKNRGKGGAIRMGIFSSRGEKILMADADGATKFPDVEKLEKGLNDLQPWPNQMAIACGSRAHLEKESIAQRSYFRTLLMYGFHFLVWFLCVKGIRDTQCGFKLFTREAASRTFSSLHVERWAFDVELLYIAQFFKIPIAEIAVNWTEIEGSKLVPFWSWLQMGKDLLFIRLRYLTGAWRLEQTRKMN

Row | Target | log2 fold change
1 | AARSD1 isoform 3 (UniProt Q9BTE6) | -0.006 (inactive)
2 | ALDH6A1 (UniProt Q02252) | -0.03 (inactive)
3 | ATP6V1H (UniProt Q9UI12) | -0.051 (inactive)
4 | ALG5 (UniProt Q9Y673) | -0.026 (inactive)
5 | ARHGAP1 (UniProt Q07960) | 0.002 (inactive)
6 | BMP2K (UniProt Q9NSY1) | 0.353 (inactive)
7 | AHCYL1 (UniProt O43865) | 0.077 (inactive)
8 | ANKZF1 (UniProt Q9H8Y5) | 0.057 (inactive)
9 | AIP (UniProt O00170) | 0.005 (inactive)
10 | ATP23 (UniProt Q9Y6H3) | 0.007 (inactive)
11 | BRD4 (UniProt O60885) | -0.121 (inactive)
12 | BCCIP (UniProt Q9P287) | -0.036 (inactive)
13 | BTBD6 (UniProt Q96KE9) | -0.19 (inactive)
14 | ABCB6 (UniProt Q9NP58) | -0.057 (inactive)
15 | ATAD3B (UniProt Q5T9A4) | 0.01 (inactive)
16 | BCL9L (UniProt Q86UU0) | -0.052 (inactive)
17 | AP2A2 isoform 2 (UniProt O94973) | -0.284 (active)
18 | ADK (UniProt P55263) | -0.032 (inactive)

Row | Target | log2 fold change
19 | AKR1C2 (UniProt P52895) | 0.044 (inactive)
20 | BCLAF1 (UniProt Q9NYF8) | -0.089 (inactive)
21 | ACO2 (UniProt Q99798) | 0.018 (inactive)
22 | ALDH2 (UniProt P05091) | -0.041 (inactive)
23 | ATF7 isoform 6 (UniProt P17544) | -0.004 (inactive)
24 | AMD1 (UniProt P17707) | -0.224 (inactive)
25 | ARFIP1 (UniProt P53367) | 0 (inactive)
26 | AKT1 (UniProt P31749) | -0.026 (inactive)
27 | ABCA4 (UniProt P78363) | 0.033 (inactive)
28 | BLOC1S3 (UniProt Q6QNY0) | -0.032 (inactive)
29 | ARL2BP (UniProt Q9Y2Y0) | -0.008 (inactive)
30 | AGPS (UniProt O00116) | -0.01 (inactive)
31 | AMFR (UniProt Q9UKV5) | 0.002 (inactive)
32 | AGPAT1 (UniProt Q99943) | 0.001 (inactive)
33 | BOP1 (UniProt Q14137) | 0.043 (inactive)
34 | AKAP8L (UniProt Q9ULX6) | -0.053 (inactive)
35 | ATP2A3 isoform 2 (UniProt Q93084) | -0.025 (inactive)
36 | ATAD1 (UniProt Q8NBU5) | 0 (inactive)

Compound: C1CN(CCC1(CC2=CC=C(C=C2)Cl)N)C3=NC=NC4=C3C=CN4
Assay: as above
Method in brief: as §1

Row | Target | log2 fold change
37 | AARSD1 isoform 3 (UniProt Q9BTE6) | -0.086 (inactive)
38 | ALDH6A1 (UniProt Q02252) | 0.043 (inactive)
39 | ATP6V1H (UniProt Q9UI12) | -0.097 (inactive)
40 | ALG5 (UniProt Q9Y673) | -0.007 (inactive)
41 | ARHGAP1 (UniProt Q07960) | 0.019 (inactive)
42 | BMP2K (UniProt Q9NSY1) | -0.061 (inactive)
43 | AHCYL1 (UniProt O43865) | 0.104 (inactive)
44 | ANKZF1 (UniProt Q9H8Y5) | -0.022 (inactive)
45 | AIP (UniProt O00170) | -0.026 (inactive)
46 | ATP23 (UniProt Q9Y6H3) | -0.014 (inactive)
47 | BRD4 (UniProt O60885) | -0.117 (inactive)
48 | BCCIP (UniProt Q9P287) | 0.114 (inactive)
49 | BTBD6 (UniProt Q96KE9) | 0.185 (inactive)
50 | ABCB6 (UniProt Q9NP58) | 0.023 (inactive)
51 | ATAD3B (UniProt Q5T9A4) | -0.091 (inactive)
52 | BCL9L (UniProt Q86UU0) | 0.091 (inactive)
53 | AP2A2 isoform 2 (UniProt O94973) | 0.028 (inactive)
54 | ADK (UniProt P55263) | 0.085 (inactive)

Row | Target | log2 fold change
55 | AKR1C2 (UniProt P52895) | -0.028 (inactive)
56 | BCLAF1 (UniProt Q9NYF8) | -0.15 (inactive)
57 | ACO2 (UniProt Q99798) | 0.015 (inactive)
58 | ALDH2 (UniProt P05091) | 0.02 (inactive)
59 | ATF7 isoform 6 (UniProt P17544) | -0.117 (inactive)
60 | AMD1 (UniProt P17707) | 0.025 (inactive)
61 | ARFIP1 (UniProt P53367) | 0.044 (inactive)
62 | AKT1 (UniProt P31749) | 0.164 (inactive)
63 | ABCA4 (UniProt P78363) | 0.145 (inactive)
64 | BLOC1S3 (UniProt Q6QNY0) | 0.052 (inactive)
65 | ARL2BP (UniProt Q9Y2Y0) | -0.072 (inactive)
66 | AGPS (UniProt O00116) | 0.077 (inactive)
67 | AMFR (UniProt Q9UKV5) | -0.009 (inactive)
68 | AGPAT1 (UniProt Q99943) | 0.048 (inactive)
69 | BOP1 (UniProt Q14137) | 0.036 (inactive)
70 | AKAP8L (UniProt Q9ULX6) | 0.031 (inactive)
71 | ATP2A3 isoform 2 (UniProt Q93084) | 0.059 (inactive)
72 | ATAD1 (UniProt Q8NBU5) | -0.006 (inactive)
